Results as given in PubChem BioAssay (NCATS).
“And” between values parts separate entries of the source, which are not always exact repeats. Identical values can stand only once. Records with an inconclusive call do not appear. Where a structure was tested more than once in an assay, its records may differ in their call. The source made the active and inactive calls. Calls come from the whole dose curve; as a rule, active = well fitted inhibition curve with a large enough effect; inconclusive = small, poorly fitted or top-dose-only effect; inactive = flat fitted curve, though single readings scatter.

Experiments:
CRL-7250 = normal cell line; assay: Cytotoxic Profiling of Annotated Libraries Using Quantitative High-Throughput Screening (AID 1296008); conditions: Five cell lines viability, CellTiter-Glo ATP luminescence, 48-72 h; max response: stronger effect = lower value; note: potency is the fitted concentration of half-maximal effect; for max response: % is set by controls: 0 for no effect and ±100 for the full control effect
Outline: (§1)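 Cytotoxicity was measured as CellTiter-Glo ATP luminescence, read after 10 min at room temperature. Compound treatment of the cells lasted 48 or 72 hr at 37 degrees Celsius in a qHTS format.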

HEK293 = assay: as above; conditions: Five cell lines viability, CellTiter-Glo ATP luminescence, 48-72 h; max response: stronger effect = lower value
Outline: as §1

HaCat [1] = assay: as above; conditions: Five cell lines viability, CellTiter-Glo ATP luminescence, 48-72 h; max response: stronger effect = lower value
Outline: as §1

KB-3-1 = assay: as above; conditions: Five cell lines viability, CellTiter-Glo ATP luminescence, 48-72 h; max response: stronger effect = lower value
Outline: as §1

NIH3T3 [2] = assay: as above; conditions: Five cell lines viability, CellTiter-Glo ATP luminescence, 48-72 h; max response: stronger effect = lower value
Outline: as §1

HACAT [3] = assay: qHTS assay to identify novel small-molecules to repurpose for Merkel cell carcinoma treatment (AID 1296009); conditions: MCC and control cell lines, CellTiter-Glo viability, 72 h; at 44.8 µM (top of the series) unless noted; note: potency is the fitted concentration of half-maximal effect
Outline: (§2)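 After compound transfer in DMSO, plates were kept 72 hr at 37 degree celsius. Luminescent ATP signal from CellTiter-Glo served as viability measure, normalized against DMSO and no-cell controls.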

MCC-13 = assay: as above; conditions: MCC and control cell lines, CellTiter-Glo viability, 72 h; series mostly up to 46 µM
Outline: as §2

MKL-1 = assay: as above; conditions: MCC and control cell lines, CellTiter-Glo viability, 72 h; series mostly up to 46 µM
Outline: as §2

MKL-2 = assay: as above; conditions: MCC and control cell lines, CellTiter-Glo viability, 72 h; series mostly up to 46 µM
Outline: as §2

NIH3T3 [4] = assay: as above; conditions: MCC and control cell lines, CellTiter-Glo viability, 72 h; at 44.8 µM (top of the series) unless noted
Outline: as §2

UISO = assay: as above; conditions: MCC and control cell lines, CellTiter-Glo viability, 72 h; series mostly up to 46 µM
Outline: as §2

WaGa = assay: as above; conditions: MCC and control cell lines, CellTiter-Glo viability, 72 h; series mostly up to 46 µM
Outline: as §2

HEK293T = assay: as above; conditions: MCC and control cell lines, CellTiter-Glo viability, 72 h; at 44.8 µM (top of the series) unless noted
Outline: as §2

MCC-26 = assay: as above; conditions: MCC and control cell lines, CellTiter-Glo viability, 72 h; series mostly up to 46 µM
Outline: as §2

PC49 = assay: qHTS profiling for inhibitors of Plasmodium falciparum proliferation (AID 504749);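 note: 0% = DMSO vehicle and full inhibition = artemisinin control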; conditions: P. falciparum in erythrocytes, SYBR Green DNA, 72 h; series mostly up to 28.7 µM
Outline: (§3)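 Three-day growth assay of blood-stage parasites in erythrocytes (0.3% parasitemia, 2.5% hematocrit) at 37 C, 5% CO2, quantified by SYBR Green DNA staining after overnight detergent lysis.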

SC27B = assay: as above; conditions: P. falciparum in erythrocytes, SYBR Green DNA, 72 h; series mostly up to 28.7 µM
Outline: as §3

TAB109 = assay: as above; conditions: P. falciparum in erythrocytes, SYBR Green DNA, 72 h; series mostly up to 28.7 µM
Outline: as §3

TAB113 = assay: as above; conditions: P. falciparum in erythrocytes, SYBR Green DNA, 72 h; series mostly up to 28.7 µM
Outline: as §3

TAB165 = assay: as above; conditions: P. falciparum in erythrocytes, SYBR Green DNA, 72 h; series mostly up to 28.7 µM
Outline: as §3

W2 = assay: as above; conditions: P. falciparum in erythrocytes, SYBR Green DNA, 72 h; series mostly up to 28.7 µM
Outline: as §3
Note: nearly all actives have a fitted effect of over 60% in size.

CN(C)CCc1c[nH]c2ccc(C[C@H]3COC(=O)N3)cc12
inactive: max response (CRL-7250) -10.2% | outcome (CRL-7250) | max response (HEK293) 4.33% and -3.7% | max response (HaCat [1]) 4.23% | outcome (HaCat [1]) | max response (KB-3-1) 7.3% and 1.82% | max response (NIH3T3 [2]) -0.145% | outcome (NIH3T3 [2]) | outcome (HACAT [3]) | Potency (MCC-13) | Potency (MKL-1) | Potency (MKL-2) | outcome (NIH3T3 [4]) | Potency (UISO) | Potency (WaGa)
active: Potency (HEK293) 4.18 µM | Potency (HaCat [1]) 14.8 µM | Potency (NIH3T3 [2]) 10.5 µM

CNS(=O)(=O)CCc1ccc2[nH]cc(C3CCN(C)CC3)c2c1
inactive: max response (CRL-7250) -7.4% and 0.211% | outcome (CRL-7250) | max response (HaCat [1]) 0.93% | outcome (HaCat [1]) | max response (KB-3-1) -19.4% and 0.237% | outcome (KB-3-1) | max response (NIH3T3 [2]) 0.12% | outcome (NIH3T3 [2]) | outcome (HACAT [3]) | outcome (HEK293T) | Potency (MCC-13) | Potency (MKL-1) | Potency (MKL-2) | outcome (NIH3T3 [4]) | Potency (UISO) | Potency (WaGa)

O=C(N[C@H](CO)[C@H](O)c1ccc([N+](=O)[O-])cc1)C(Cl)Cl
active: Potency (HEK293) 15.4 µM
inactive: max response (CRL-7250) 2.58% | outcome (CRL-7250) | outcome (HEK293) | max response (HaCat [1]) -14.6% and -20.9% | max response (KB-3-1) -16.7% | outcome (KB-3-1) | max response (NIH3T3 [2]) 4.84% and -8.61% | outcome (HEK293T) | Potency (MCC-13) | Potency (MCC-26) | Potency (MKL-1) | Potency (MKL-2) | Potency (UISO) | Potency (WaGa)

O=S(=O)(O)CCS
inactive: Potency (PC49) | Potency (SC27B) | Potency (TAB109) | Potency (TAB113) | Potency (TAB165) | Potency (W2) | max response (CRL-7250) 3.2% | outcome (CRL-7250) | max response (HEK293) -11.9% | outcome (HEK293) | max response (HaCat [1]) -12.1% | outcome (HaCat [1]) | max response (KB-3-1) 0.578% | max response (NIH3T3 [2]) 1.04% and -6.12% | outcome (HACAT [3]) | outcome (HEK293T) | Potency (MCC-13) | Potency (MCC-26) | Potency (MKL-1) | Potency (MKL-2) | Potency (UISO) | Potency (WaGa)

CCCN[C@H]1CCc2nc(N)sc2C1
inactive: Potency (PC49) | Potency (SC27B) | Potency (TAB109) | Potency (TAB113) | Potency (TAB165) | Potency (W2) | max response (CRL-7250) 0.673% | outcome (CRL-7250) | outcome (HEK293) | max response (HaCat [1]) 3.55% | outcome (HaCat [1]) | max response (KB-3-1) 5.22% and 4.84% | max response (NIH3T3 [2]) 4.11% and -1.47% | outcome (HACAT [3]) | outcome (HEK293T) | Potency (MCC-13) | Potency (MCC-26) | Potency (MKL-1) | Potency (MKL-2) | Potency (UISO) | Potency (WaGa)

O=c1cc(O)c(Cl)c[nH]1
inactive and 8.33 µM (active): Potency (WaGa)
inactive: Potency (PC49) | Potency (SC27B) | Potency (TAB109) | Potency (TAB113) | Potency (TAB165) | Potency (W2) | max response (CRL-7250) -3.23% | outcome (CRL-7250) | max response (HEK293) 3.54% and 0.705% | max response (HaCat [1]) -15.6% | outcome (HaCat [1]) | max response (KB-3-1) 2.19% | max response (NIH3T3 [2]) 2.08% | outcome (NIH3T3 [2]) | outcome (HACAT [3]) | Potency (MCC-13) | Potency (MCC-26) | Potency (MKL-1) | Potency (MKL-2) | outcome (NIH3T3 [4]) | Potency (UISO)

CCC(C)(C)c1ccc(CC(C)CN2C[C@@H](C)O[C@@H](C)C2)cc1 (stereo partly specified)
inactive: Potency (PC49) | Potency (SC27B) | Potency (TAB109) | Potency (TAB113) | Potency (TAB165) | max response (CRL-7250) 0.576% | outcome (CRL-7250) | max response (HEK293) -0.508% and -3.77% | outcome (HaCat [1]) | max response (KB-3-1) 0.53% and -5.13% | max response (NIH3T3 [2]) 3.97% and -6% | outcome (HACAT [3]) | Potency (MCC-13) | Potency (MKL-1) | Potency (MKL-2) | Potency (UISO) | Potency (WaGa)

O=NN(CCCl)C(=O)NC1CCCCC1
inactive: Potency (PC49) | Potency (SC27B) | Potency (TAB109) | Potency (TAB113) | Potency (TAB165) | Potency (W2) | max response (CRL-7250) 4.87% | outcome (CRL-7250) | max response (HEK293) 3.97% | outcome (HEK293) | max response (HaCat [1]) 4.22% | outcome (HaCat [1]) | max response (KB-3-1) 2.75% | outcome (KB-3-1) | max response (NIH3T3 [2]) -1.41% | outcome (NIH3T3 [2]) | outcome (HACAT [3]) | outcome (HEK293T) | Potency (MCC-13) | Potency (MCC-26) | Potency (MKL-1) | Potency (MKL-2) | outcome (NIH3T3 [4]) | Potency (UISO) | Potency (WaGa)

Cc1cccc(Nc2ccncc2S(=O)(=O)NC(=O)NC(C)C)c1
inactive: Potency (PC49) | Potency (SC27B) | Potency (TAB109) | Potency (TAB113) | Potency (TAB165) | Potency (W2) | max response (CRL-7250) -14.3% | outcome (CRL-7250) | max response (HEK293) 1.87% and -6.16% | max response (HaCat [1]) -0.391% | outcome (HaCat [1]) | max response (KB-3-1) -4.26% and -4.09% | max response (NIH3T3 [2]) 4.21% and -1.03% | outcome (HACAT [3]) | Potency (MCC-13) | Potency (MCC-26) | Potency (MKL-1) | Potency (MKL-2) | Potency (UISO) | Potency (WaGa)
